Assay [1] is described as follows: qHTS RealTime-Glo MT Cell Viability Assay in HepG2 cells - 40 hour (AID 1224870). Also: nearly all actives have a fitted effect of over 50% in size. In short, it runs like this: (§1)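 HepG2 cells mixed with RealTime-Glo MT reagents (NanoLuc plus cell-permeant prosubstrate) were seeded at 600 cells/well, incubated 5 h at 37 C/5% CO2, then pinned with compounds in DMSO; nonlytic luminescence tracked viability during 40 h treatment.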
For orientation: qHTS replaces the single test concentration by a dilution series.

A short description of assay [2]: A CellTox Green Cytotoxicity Assay to monitor cytotoxicity in HEK293 cells - 40 hour (AID 1224871). Also: nearly all actives have a fitted effect of over 45% in size. Summed up: (§2)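 Each value comes from one timepoint of a single continuous run in which HEK293 cells with CellTox Green were exposed to compound for up to 40 h at 37 C, dye fluorescence rising with cell death.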
A short description of assay [3]: qHTS RealTime-Glo MT Cell Viability Assay in HepG2 cells - 8 hour (AID 1224873). Also: nearly all actives have a fitted effect of over 55% in size. In short, it runs like this:
as §1

Assay [4] in a line: qHTS RealTime-Glo MT Cell Viability Assay in HEK293 cells - 40 hour (AID 1224874). Also: nearly all actives have a fitted effect of over 50% in size. Also: potency is read from the fitted curve at half-maximal effect. The note with it: RealTime-Glo luminescence; max response: hits give low values. In short, it runs like this: (§3)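 qHTS format; HEK293 cells with NanoLuc/prosubstrate reagent, 37 C/5% CO2 for 5 h pre-dosing; compounds 23 nL in DMSO; luminescence at each time point reflects viable cells.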
Assay [5] is described as follows: A CellTox Green Cytotoxicity Assay to monitor cytotoxicity in HEK293 cells - 24 hour (AID 1224875). Also: series mostly up to about 77 µM; nearly all actives have a fitted effect of over 45% in size. In short, it runs like this:
as §2

Assay [6] is described as follows: A CellTox Green Cytotoxicity Assay to monitor cytotoxicity in HepG2 cells - 16 hour (AID 1224876). Also: nearly all actives have a fitted effect of over 45% in size. Summed up:
(§4)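 Continuous culture of HepG2 cells with a membrane-impermeant DNA dye; rising fluorescence marks dead cells. Compound exposure lasted up to 40 h at 37 C, with reads every 8 h from 0 h.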

The nature of assay [7]: qHTS RealTime-Glo MT Cell Viability Assay in HepG2 cells - 32 hour (AID 1224877). Also: nearly all actives have a fitted effect of over 55% in size. Summed up: (§5)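 Cells + NanoLuc/prosubstrate dispensed (600 cells/well) → 5 h at 37 C/5% CO2 → compounds in DMSO transferred → 40 h incubation at 37 C, luminescence read at 0, 8, 16, 24, 32, 40 h.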
Assay [8] is described as follows: A CellTox Green Cytotoxicity Assay to monitor cytotoxicity in HepG2 cells - 24 hour (AID 1224878). Also: nearly all actives have a fitted effect of over 45% in size. In short, it runs like this: as §4
A short description of assay [9]: A CellTox Green Cytotoxicity Assay to monitor cytotoxicity in HepG2 cells - 40 hour (AID 1224879). Also: nearly all actives have a fitted effect of over 40% in size. In short, it runs like this:
as §4

A short description of assay [10]: qHTS RealTime-Glo MT Cell Viability Assay in HEK293 cells - 0 hour (AID 1224880). Summed up:
as §3

Assay [11] in a line: A CellTox Green Cytotoxicity Assay to monitor cytotoxicity in HEK293 cells - 32 hour (AID 1224881). Also: nearly all actives have a fitted effect of over 40% in size. Summed up:
as §2

Assay [12] in a line: A CellTox Green Cytotoxicity Assay to monitor cytotoxicity in HepG2 cells - 32 hour (AID 1224883). Also: nearly all actives have a fitted effect of over 50% in size. Summed up:
as §4

The nature of assay [13]: A CellTox Green Cytotoxicity Assay to monitor cytotoxicity in HEK293 cells - 8 hour (AID 1224884). Also: nearly all actives have a fitted effect of over 35% in size. In short, it runs like this: as §2
Assay [14] is described as follows: qHTS RealTime-Glo MT Cell Viability Assay in HepG2 cells - 16 hour (AID 1224885). Also: nearly all actives have a fitted effect of over 50% in size. In short, it runs like this: as §5
Assay [15] can be described thus: qHTS RealTime-Glo MT Cell Viability Assay in HEK293 cells - 24 hour (AID 1224886). Also: nearly all actives have a fitted effect of over 50% in size. Also: potency is read from the fitted curve at half-maximal effect. Summed up: (§6)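 Tox21 10K qHTS, HEK293, 600 cells/well, RealTime-Glo reagent co-dispensed with cells; 5 h preincubation, compound by pintool, 37 C, luminescence at 0–40 h.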
Assay [16] is described as follows: qHTS RealTime-Glo MT Cell Viability Assay in HEK293 cells - 8 hour (AID 1224887). In short, it runs like this:
as §3

Assay [17] in a line: A CellTox Green Cytotoxicity Assay to monitor cytotoxicity in HEK293 cells - 16 hour (AID 1224888). Also: nearly all actives have a fitted effect of over 35% in size. In short, it runs like this: as §2
Assay [18] can be described thus: qHTS RealTime-Glo MT Cell Viability Assay in HepG2 cells - 0 hour (AID 1224889). Also: nearly all actives have a fitted effect of over 50% in size. In short, it runs like this: as §5
Assay [19] is described as follows: A CellTox Green Cytotoxicity Assay to monitor cytotoxicity in HepG2 cells - 0 hour (AID 1224882). Also: nearly all actives have a fitted effect of over 35% in size. Summed up:
as §4

A short description of assay [20]: qHTS RealTime-Glo MT Cell Viability Assay in HEK293 cells - 16 hour (AID 1224872). Summed up:
as §6

“And” between values parts separate entries of the source, which are not always exact repeats. Identical values can stand only once. Results filed as inconclusive are left out. The source made the active and inactive calls. Calls follow the shape of the dose curve; as a rule, active = well fitted curve in the direction sought with a large enough effect in the repeat runs; inconclusive = weak or mixed curves; inactive = no such curve, though single readings can be large; an effect the other way counts as inactive or inconclusive.
% is scaled to controls: 0 for no effect and ±100 for the full control effect.

`N#Cc1cc(Br)c(O)c(Br)c1`: the Potency result in assay [1], in [2], in assay [3], in assay [5], in [6] and in [7] was “inactive” in each case. For the same compound, the Potency result in assay [8], in assay [9], in assay [10], in assay [11], in [12] and in assay [13] was “inactive” throughout. The Potency result in [14], in assay [15], in [16], in assay [17] and in assay [18] was “inactive” each time. The max response in [4] is -28.3% (inactive) and -19.4% (inactive).
As to `Oc1cc(Cl)ccc1Cl`, the Potency entry in [1], in [2], in [3], in [5], in [6] and in assay [7] was “inactive” each time. In addition, the Potency entry in assay [8], in assay [9], in assay [10], in assay [11], in [12] and in assay [13] was “inactive” in each case. Further, the Potency result in assay [14], in [15], in assay [16], in assay [17] and in assay [18] was “inactive” throughout.
For the compound `Nc1c(Cl)cc([N+](=O)[O-])cc1Cl`, the Potency entry in assay [1], in assay [2], in [3], in assay [5], in assay [6] and in [7] was “inactive” each time. Further, the Potency result in assay [8], in assay [9], in assay [10], in assay [11], in [19] and in [12] was “inactive” each time. The Potency result in assay [13], in assay [14], in assay [15], in assay [16], in [17] and in assay [18] was “inactive” each time. Also, the max response in assay [4] was -14.9% (inactive).
Turning to `Cc1c(COC(=O)[C@@H]2[C@H](/C=C(\Cl)C(F)(F)F)C2(C)C)cccc1-c1ccccc1`, the Potency result in assay [1], in assay [2], in [3], in assay [5], in assay [7] and in assay [8] was “inactive” throughout. For the same compound, the Potency result in assay [9], in assay [10], in assay [11], in [19], in [12] and in assay [13] was “inactive” throughout. The Potency entry in assay [14], in assay [16], in [17] and in assay [18] was “inactive” each time. For the same compound, the Potency in [4] is 19.1 µM (active); in assay [15], 21.4 µM (active).
Consider `CCCCCCCCOC(=O)c1ccccc1C(=O)OCCCCCCCC`, for which the Potency result in assay [1], in [2], in assay [3], in assay [5], in [7] and in [8] was “inactive” each time. For the same compound, the Potency result in assay [9], in [10], in assay [11], in assay [12], in assay [13] and in assay [14] was “inactive” in each case. Also, the Potency entry in [15], in assay [16], in [17] and in assay [18] was “inactive” throughout. Besides, the max response in [4] is 2.33% (inactive) and -2.33% (inactive).
In the case of `CCc1cccc(CC)c1N(COC)C(=O)CCl`, the Potency result in assay [1], in assay [20], in assay [3], in assay [5], in assay [6] and in assay [7] was “inactive” throughout. Further, the Potency entry in assay [8], in assay [9], in [10], in assay [11], in assay [19] and in assay [12] was “inactive” in each case. The Potency entry in assay [13], in assay [14], in assay [15], in assay [16], in [17] and in assay [18] was “inactive” each time. Further, the max response in assay [4] is -25.5% (inactive).
On to `Brc1ccc(Oc2cc(Br)c(Br)cc2Br)c(Br)c1`, for which the Potency entry in [1], in [2], in assay [3], in assay [5], in assay [6] and in assay [7] was “inactive” throughout. The Potency entry in [8], in assay [9], in assay [10], in assay [11], in [19] and in assay [12] was “inactive” in each case. In addition, the Potency result in [13], in assay [14], in assay [16], in assay [17] and in assay [18] was “inactive” in each case. Also, the Potency was 43.6 µM (active) in assay [4] and 38.9 µM (active) in assay [15].
Take `N#CC(Br)Br`: the Potency entry in assay [1], in assay [3], in assay [5], in [7], in [8] and in [9] was “inactive” each time. In addition, the Potency entry in assay [10], in [11], in assay [19], in [12], in [13] and in [14] was “inactive” throughout. Further, the Potency entry in assay [15], in assay [16], in [17] and in assay [18] was “inactive” in each case. Also, in [4], the max response was -17% (inactive) and 1.39% (inactive).
As for `C=C(C)C(=O)OCC1CO1` (stereo unspecified), the Potency entry in assay [1], in assay [3], in assay [5], in assay [6], in assay [7] and in assay [8] was “inactive” throughout. Also, the Potency result in assay [9], in assay [10], in [11], in [19], in [12] and in [13] was “inactive” each time. For the same compound, the Potency result in assay [14], in assay [15], in assay [17] and in [18] was “inactive” in each case. Besides, the max response in [4] was 9.74% (inactive) and -15.3% (inactive).
As for `Nn1cnnc1`, the Potency entry in [1], in assay [3], in [5], in [6], in assay [7] and in [8] was “inactive” throughout. The Potency entry in assay [9], in assay [10], in assay [11], in assay [12], in assay [13] and in [14] was “inactive” throughout. Further, the Potency entry in [15], in assay [16], in assay [17] and in [18] was “inactive” each time. Besides, in assay [4], the max response was -2.23% (inactive) and 1.89% (inactive).
As to `CC(C)=CC1C(C(=O)OCc2coc(Cc3ccccc3)c2)C1(C)C` (stereo unspecified), the Potency entry in assay [1], in assay [3], in [5], in [6], in assay [7] and in assay [8] was “inactive” each time. For the same compound, the Potency entry in [9], in assay [10], in [11], in assay [19], in [12] and in assay [13] was “inactive” throughout. Further, the Potency entry in assay [14], in [15], in assay [16], in [17] and in assay [18] was “inactive” in each case. Further, the max response in assay [4] is -17.8% (inactive).

The values are drawn from PubChem BioAssay (Tox21).
